USP28 block: blocks human USP28 ubiquitin-rhodamine cleavage; AID 1645857; hit rate 3% among 47,000; purified USP28, Ub-rhodamine cleavage fluorescence, 30 min; inhibition, % at 25 µM; Q96RU2
USP10 block: blocks human USP10 ubiquitin-rhodamine cleavage | Q14694 | purified USP10, Ub-rhodamine fluorescence, 60 min | inhibition, % at 20 µM | hit rate 1.1% among 47,000 | AID 1645856
USP30 inh: inhibitors of human USP30 deubiquitinase; purified USP30, Ub-rhodamine cleavage fluorescence; inhibition, % at 25 µM; hit rate 5.3% among 47,000
USP17 block: inhibitors of human USP17 deubiquitinase. A8MUK1. purified USP17, Ub-rhodamine cleavage fluorescence, 3 h. inhibition, % at 50 µM. hit rate 6.5% among 47,000
USP8 block: human USP8 deubiquitinase inhibition. P40818. purified USP8, Ub-rhodamine cleavage fluorescence, 30 min. inhibition, % at 20 µM. hit rate 4.2% among 47,000. AID 1645853
* = called active by the depositor. In the library only some 13% were active in any assay of this set; here they are far more common. Cut-off read from the data, not from the text of the source: active = inhibition above about 30%; inactive = the rest.

Results for Cc1ccccc1C(C)NC(=O)c1cccc2ncccc12 (stereo not drawn) ?
USP28 block: -24; USP10 block: -3; USP30 inh: -79; USP17 block: -25; USP8 block: -16

Results for O=C(c1cc(-c2cccnc2)n[nH]1)N1CCn2ncnc2C1 ?
USP28 block: 1; USP10 block: -1; USP30 inh: 15; USP17 block: -2; USP8 block: 13

What do the screens show for `O=C(Cn1c(=O)n(CCCC(=O)N2CC=C(c3ccccc3)CC2)c(=O)c2ccccc21)NCCC1=CCCCC1`?
USP28 block: -2; USP10 block: 12; USP30 inh: 17; USP17 block: 52*; USP8 block: 6

What do the screens show for `O=C(O)c1cccc(Nc2c(-c3cccc(Br)c3)nc3cnccn23)c1`?
USP28 block: -18; USP10 block: 2; USP30 inh: -104; USP17 block: -39; USP8 block: 0

How did C[C@H](NC(=O)c1cc2ccccc2[nH]1)C(=O)Nc1ccc2c(c1)OCCO2 do in these assays?
USP28 block: 10; USP10 block: -3; USP30 inh: 11; USP17 block: 4; USP8 block: 6

Results for Cc1cc(C)n(-c2ccc(C(=O)NCc3ccc(F)cc3F)cn2)n1 ?
USP28 block: -5; USP10 block: 0; USP30 inh: -31; USP17 block: -15; USP8 block: -21

What do the screens show for `COc1cc(C#N)c(NC(=NCc2ccc(F)cc2)SC)cc1OC`?
USP28 block: 35*; USP10 block: -1; USP30 inh: 48*; USP17 block: 53*; USP8 block: 14

What do the screens show for `N#Cc1ccc(NC(=O)COC(=O)c2ccccc2Nc2ccccc2)cc1`?
USP28 block: 27; USP10 block: 6; USP30 inh: 5; USP17 block: 34*; USP8 block: 7

Results for O=C(/C=C/c1ccco1)Nc1nc2c(s1)COCC2 ?
USP28 block: -16; USP10 block: -7; USP30 inh: -231; USP17 block: -47; USP8 block: -13

How did Cc1cc(O)c(Oc2cc(C)cc(O)c2O)c(O)c1 do in these assays?
USP28 block: 47*; USP10 block: 2; USP30 inh: 31*; USP17 block: 47*; USP8 block: 0

What do the screens show for `COc1ccc(S(=O)(=O)NCC(C)(C)SCc2ccc(F)cc2)cc1`?
USP28 block: 8; USP10 block: 10; USP30 inh: 31*; USP17 block: 21; USP8 block: 10

What do the screens show for `COc1ccc(-c2c(C(=O)O)sc3c2NC(=O)CC3c2cccnc2)cc1` (stereo not drawn)?
USP28 block: 8; USP10 block: -1; USP30 inh: 7; USP17 block: 9; USP8 block: 17

How did CCCn1c(-c2ccccc2)nc2nc3ccccc3nc21 do in these assays?
USP28 block: 7; USP10 block: -1; USP30 inh: -1; USP17 block: 9; USP8 block: 18

What do the screens show for `Cc1nn(C)c(NC(=O)Nc2ccccc2F)c1C1=CCCCC1`?
USP28 block: 5; USP10 block: -1; USP30 inh: 34*; USP17 block: 24; USP8 block: 2

How did COc1ccc(C(=O)Nc2cc(F)c3nc(N4CCOCC4)ccc3c2)c(OC)c1 do in these assays?
USP28 block: 0; USP10 block: -11; USP30 inh: -127; USP17 block: 73*; USP8 block: 78*

Results for COc1cc(OC)c2c(C)c(CC(=O)NCCc3c[nH]c4ccccc34)c(=O)oc2c1 ?
USP28 block: -9; USP10 block: 5; USP30 inh: -1; USP17 block: 33*; USP8 block: 6

Results for Cc1nc(N2CCCCC2)cc(N2CCN(C(=O)c3ccccc3Cl)CC2)n1 ?
USP28 block: -8; USP10 block: -3; USP30 inh: -37; USP17 block: -17; USP8 block: -9

How did COc1ccc(C(C(=O)NC2CCCC2)N(Cc2ccccc2Cl)C(=O)c2ccco2)cc1 (stereo not drawn) do in these assays?
USP28 block: 6; USP10 block: 7; USP30 inh: 35*; USP17 block: 11; USP8 block: 8

How did CCN(CC)C(=O)Cn1cc(S(=O)(=O)Cc2c(F)cccc2Cl)c2ccccc21 do in these assays?
USP28 block: -1; USP10 block: 6; USP30 inh: 38*; USP17 block: 14; USP8 block: -2

What do the screens show for `Cc1nc(C(=O)Nc2cccc(Cl)c2Cl)nn1-c1cc(Cl)cc(Cl)c1`?
USP28 block: 10; USP10 block: 3; USP30 inh: 24; USP17 block: 71*; USP8 block: 2

What do the screens show for `CC1CCN(S(=O)(=O)c2cccn(CC(=O)Nc3ccccc3F)c2=O)CC1`?
USP28 block: -8; USP10 block: -2; USP30 inh: -25; USP17 block: -9; USP8 block: -8

Results for O=c1c2[nH]c3ccc(Br)cc3c2ncn1CCN1CCNCC1 ?
USP28 block: 12; USP10 block: -4; USP30 inh: 40*; USP17 block: 38*; USP8 block: 8

Results for O=C1COc2ccc(NC(=O)N3CCN(c4ncc(C(F)(F)F)cc4Cl)CC3)cc2N1 ?
USP28 block: 19; USP10 block: 4; USP30 inh: 26; USP17 block: 16; USP8 block: 10

Results for O=c1c2cnc3nc(-c4cccnc4)nn3c2ccn1CCc1ccccc1 ?
USP28 block: 8; USP10 block: 1; USP30 inh: 19; USP17 block: 51*; USP8 block: 6

Results for CN(C)C(=O)C1(Cc2cc(-c3ccccc3)no2)CCCN(Cc2cccc(F)c2)C1 (stereo not drawn) ?
USP28 block: -10; USP10 block: -5; USP30 inh: -24; USP17 block: -16; USP8 block: -16

How did Cc1cc(C)n2nc(C(=O)NCc3ccc(Cl)cc3)nc2n1 do in these assays?
USP28 block: -7; USP10 block: 3; USP30 inh: 18; USP17 block: 2; USP8 block: 8

Results for Cc1csc(NC(=O)C2c3ccccc3C(=O)N(C3CCCC3)C23CCCCC3)n1 (stereo not drawn) ?
USP28 block: -45; USP10 block: -9; USP30 inh: -124; USP17 block: -21; USP8 block: -7
